Source: PubChem (National Center for Advancing Translational Sciences (NCATS))
NS1 inh: qHTS Assay for Inhibitors of Influenza NS1 Protein Function; Potency, µM (titrated, usually from 46.1 µM), for inactives: top-dose activity, positive = more growth; 270,000 compounds, 0.4% hits; AID 2326, 2010; calls by dose curve; also: actives are rising curves; nearly all actives have a fitted effect of over 50% in size
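Recovery from NS1-induced slow growth read by OD600 in budding yeast switched to galactose assay medium (pH 6.0, -URA) at 1:100 dilution. Compound 23 nl per well; the matching strain lacking NS1 serves as control.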
LmPK inh: qHTS Assay for Inhibitors of Leishmania Mexicana Pyruvate Kinase (LmPK); Q27686; purified LmPK, Kinase-Glo ATP luminescence, 1 h; Potency, µM (highest dose often 57.5 µM), for the others: at the top dose activity change, negative = inhibition, usual class: inhibitors; 290,000 compounds, 0.37% hits; also: % is scaled to controls: 0 for no effect and ±100 for the full control effect
Target sequence (Q27686 whole entry, looked up): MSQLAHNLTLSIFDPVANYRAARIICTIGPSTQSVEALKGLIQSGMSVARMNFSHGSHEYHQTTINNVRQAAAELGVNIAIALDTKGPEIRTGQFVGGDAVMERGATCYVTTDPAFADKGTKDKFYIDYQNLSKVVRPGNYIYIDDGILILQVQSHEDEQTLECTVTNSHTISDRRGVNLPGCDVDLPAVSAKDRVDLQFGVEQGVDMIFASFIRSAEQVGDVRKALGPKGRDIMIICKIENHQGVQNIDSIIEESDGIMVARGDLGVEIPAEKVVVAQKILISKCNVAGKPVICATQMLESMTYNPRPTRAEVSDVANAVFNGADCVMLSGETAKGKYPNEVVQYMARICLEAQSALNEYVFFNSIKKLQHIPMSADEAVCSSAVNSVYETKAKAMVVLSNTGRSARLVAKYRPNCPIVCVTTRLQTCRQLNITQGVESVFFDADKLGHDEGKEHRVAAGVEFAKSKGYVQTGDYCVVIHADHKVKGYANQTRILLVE
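0.1 nM LmPK, 0.5 mM PEP, 0.1 mM ADP; 50 mM imidazole pH 7.2, 7 mM MgCl2, 50 mM KCl; 1 h RT. Kinase-Glo luminescence readout, normalized to no-enzyme (full inhibition) and uninhibited wells.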
SARS PLP yeast: qHTS of Yeast-based Assay for SARS-CoV PLP | Potency, µM (highest dose often 32.9 µM), inactives show at the top dose activity, positive = growth rescue, hits mostly activators | S. cerevisiae expressing SARS-CoV PLpro, growth rescue | AID 485353, 2010 | 330,000 compounds, 0.19% hits; calls by dose curve; also: 0% is about no effect; nearly all actives have a fitted effect of over 55% in size
RE007 growth inh: qHTS Assay for Inhibitors of the HIV-1 protein Vpr | S. pombe RE007 Vpr strain, BacTiter-Glo ATP luminescence, 24 h | Potency, µM (top dose mostly 92.2 µM), for inactives: top-dose activity change, negative = less growth, most hits filed as inhibitors | 360,000 compounds, 0.21% hits | AID 651644, 2012; active = well fitted falling curve with a large enough effect; inconclusive = small, poorly fitted or top-dose-only effect; inactive = no such curve, though single readings can be large or run the other way; also: % is scaled to controls: 0 for no effect and ±100 for the full control effect; nearly all actives have a fitted effect of over 50% in size
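Fission yeast RE007 carrying one integrated HIV-1 vpr copy, seeded at OD 0.01 in PMG+AL medium with 23 nL pinned compound. Grown 24 h at 30 degrees; viability read by BacTiter-Glo luminescence after 5 min.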
TbPYK inhibitor: qHTS of Trypanosoma Brucei Inhibitors; pyruvate kinase (Trypanosoma brucei), Q57TT1; TbPYK enzyme, Kinase-Glo Plus ATP luminescence, 45 min; Potency, µM (series often up to 76.8 µM), without a hit: at the highest dose activity, negative = inhibition, hits mostly inhibitors; 410,000 compounds, 0.12% hits; also: % is scaled to controls: 0 for no effect and ±100 for the full control effect; nearly all actives have a fitted effect of over 50% in size
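Enzyme and substrate buffer are dispensed first and compound is pin-transferred. ADP at 130 uM final then starts the reaction, which runs 45 min at room temperature. Detection reagent is added for 10 min before luminescence is imaged.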
Sm TGR inh: qHTS Assay for the Inhibitors of Schistosoma Mansoni Peroxiredoxins | Potency, µM (highest dose often 114 µM), for the others: top-dose activity change, negative = inhibition, usual class: inhibitors | purified TGR, DTNB reduction, TNB absorbance 405 nm | 360,000 compounds, 3% hits; also: % is scaled to controls: 0 for no effect and ±100 for the full control effect; nearly all actives have a fitted effect of over 60% in size
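First, TGR (20 nM dispensed) and NADPH were mixed with compound. Second, a 15 min room-temperature incubation followed. Third, further NADPH and then DTNB were added to start the reaction. Finally, TNB absorbance was monitored kinetically.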
Active calls of the source: *; ? = inconclusive; nt = no result given; [ ] = remark or other dose. Most compounds without a hit are left out; they make up all but 3.3% or so of the library. Unless noted, calls follow the shape of the dose curve; as a rule, active = well fitted curve in the direction sought with a large enough effect; inconclusive = small, poorly fitted or top-dose-only effect, or another doubt; inactive = no such curve, though single readings can be large; an effect the other way counts as inactive or inconclusive. Potency is read from the fitted curve at half-maximal effect.

SMILES	NS1 inh	LmPK inh	SARS PLP yeast	RE007 growth inh	TbPYK inhibitor	Sm TGR inh
Cc1cc(OC(C)C(=O)N(Cc2ccco2)Cc2ccco2)cc(C)c1Cl (stereo not drawn)	nt	nt	nt	nt	1.1%	-0.2%
Cc1ccc(S(=O)(=O)NCC23C=CC(O2)C2C(=O)N(c4ccccc4)C(=O)C23)cc1 (stereo not drawn)	-36.4%	9.6%	-28.9%	8.91µM*	-16.8%	3.16µM*
CCOC(=O)NC1(NC(C)C)Oc2ccccc2O1	1.0%	-2.4%	3.6%	9.0%	5.2%	44.7µM*
CC(C)(Oc1ccc(Cl)cc1)C(=O)NCc1ccco1	?	1.1%	-9.7%	7.4%	-4.9%	7.08µM*
O=C(CCCn1c(=O)[nH]c2ccsc2c1=O)N1CCN(c2cccc(C(F)(F)F)c2)CC1	nt	nt	nt	nt	-5.8%	3.1%
COc1ccc(NC(=S)Nc2ccc3nccnc3c2)cc1	-5.0%	0.8%	-7.8%	-1.6%	-7.8%	31.6µM*
CC1=CC2(O)OCCN(CCO)C2=CC1=O (stereo not drawn)	?	-17.5%	1.3%	-3.7%	-24.4%	20µM*
COc1ccc(CCNC(=S)NC(=O)c2ccccc2)cc1OC	-6.8%	4.2%	-0.8%	7.8%	-0.3%	50.1µM*
CCC1CCCCN1C(=O)CSc1n[nH]c(-c2ccccc2Cl)n1 (stereo not drawn)	nt	nt	nt	nt	1.8%	4.1%
COc1ccc(/C=C/C(=O)NCCSCc2ccco2)cc1OC	-0.5%	2.8%	0.2%	1.8%	1.6%	10µM*
O=C(N/N=C/c1ccc(N2CCCCC2)o1)C(O)(c1ccccc1)c1ccccc1	26.0%	-1.1%	5.7%	nt	nt	22.4µM*
Cc1cc(Nc2ccccc2F)n2nc(Cc3ccc(Cl)cc3)nc2n1	nt	nt	nt	nt	-8.0%	0.4%
Nc1nccc(-c2ccc3noc(-c4ccc(Cl)cc4)c3c2)n1	nt	nt	nt	nt	0.0%	nt
CC(C)(C)NC(=O)C(c1ccncc1)N(Cc1ccco1)C(=O)c1ccc(-c2ccccc2)[nH]1 (stereo not drawn)	4.1%	5.3%	-9.0%	-9.3%	-8.3%	10µM*
COc1ccc(-n2c(-c3ccc(Br)cc3)n[nH]c2=S)cc1	?	10µM*	-2.2%	3.3%	?	-5.0%
COc1ccc(NC(=O)CCS(=O)(=O)c2nc(-c3cccs3)cc(C(F)(F)F)n2)cc1	nt	nt	nt	nt	-7.3%	20µM*
CCC(Cc1ccccc1)NC(=O)Cn1ncc2c3ccccc3n(Cc3ccccc3)c2c1=O (stereo not drawn)	nt	nt	nt	nt	-0.7%	1.1%
CCOC(=O)c1cc(-c2ccc(F)cc2)n(CCC(=O)NCc2ccc(C)cc2)c1C	nt	nt	nt	nt	9.0%[15.4 µM]	1.8%
CC(=O)c1ccc(S(=O)(=O)NCC(=O)N2CCN(C/C=C/c3ccccc3)CC2)cc1	nt	nt	0.9%	21.1%	3.6%	7.94µM*
COC(=O)C1=C(C)N(C)C(=O)/C1=C\c1ccco1	-3.7%	-1.9%	4.0%	-9.7%	1.6%	-47.3%
Cc1ccc(CN2CCN(C3CCN(C(=O)c4ccc(C)cc4)CC3)C(=O)C2=O)cc1	nt	nt	nt	nt	2.3%	6.9%
C[C@@H](O[C@H]1OCCN(Cc2n[nH]c(=O)[nH]2)[C@@H]1c1ccc(F)cc1)c1cc(C(F)(F)F)cc(C(F)(F)F)c1	nt	nt	nt	nt	-6.5%	nt
CC(C)(C)n1cccc1/C=C1\C(=O)NC(=O)N(c2ccccc2)C1=O	0.1%	-4.8%	7.9%	-6.1%	2.5%	?
O=C(/C=C/c1ccco1)Nc1ccccc1N1CCOCC1	-23.9%	-0.2%	-6.1%	-21.9%	-6.5%	20µM*
O=C1NC(=O)/C(=C\c2ccc(Br)o2)S1	-94.2%	2.3%	-10.7%	nt	-12.2%	14.1µM*
SMILES	NS1 inh	LmPK inh	SARS PLP yeast	RE007 growth inh	TbPYK inhibitor	Sm TGR inh
COc1ccc(/C=C2/CCC(CN3CCOCC3)C2=O)cc1 (stereo not drawn)	nt	nt	nt	7.94µM*	?	nt
C=CCn1c(SCC(=O)NCc2ccco2)nnc1-c1ccc2ccccc2n1	-29.6%	-6.0%	-2.4%	-12.1%	-10.0%	15.8µM*
Clc1ccccc1Cn1c(/C=C/c2ccco2)nc2ccccc21	-14.5%	-6.2%	-76.2%	32.0%	-17.6%	31.6µM*
NC(=O)C1(N2CCCCC2)CCN(C(=O)Nc2ccc(F)cc2)CC1	nt	nt	nt	nt	1.4%	2.8%
O=C(O)C1(c2ccccc2)CCN(S(=O)(=O)c2ccc(Cl)cc2)CC1	2.9%	2.8%	4.0%	9.8%	0.0%	0.5%
CCOc1ccc(NC(=O)Cn2c(=O)n(Cc3ccccc3)c(=O)c3sc4ccccc4c32)cc1	nt	nt	nt	nt	-3.0%	3.4%
Cc1ccc2cc(C(c3nnnn3Cc3ccccc3)N3CCc4ccccc43)c(=O)[nH]c2c1 (stereo not drawn)	-0.1%	-5.4%	3.7%	-0.4%	-14.2%	3.5%
COc1ccc(C2=CC(c3ccc(Cl)cc3)n3cnnc3N2)cc1OC (stereo not drawn)	-64.3%	5.1%	-8.8%	-4.4%	2.9%	25.1µM*
O=C(O)[C@@H]1[C@@H](C(=O)NCc2ccccn2)[C@@H]2C=C[C@@H]1O2	-1.4%	nt	nt	nt	nt	nt
COc1ccc(NC(=O)Cc2ccc(Cl)c(Cl)c2)cn1	nt	10.9%	-3.7%	0.9%	4.5%	6.8%
S=C(Nc1ccc2nc(-c3ccccn3)c(-c3ccccn3)nc2c1)N1CCCCC1	-34.7%	3.2%	0.2%	-9.5%	8.9%	-1.1%
CCOC(=O)/C(C)=N/Nc1nc(-c2ccc(NC(C)=O)cc2)cs1	-1.7%	-4.5%	1.3%	-13.6%	-9.9%	11.2µM*
CC12C=CC(=O)C=C1[C@@H](F)CC1C2C(O)CC2(C)C1CC[C@]2(O)C(=O)CO (stereo partly drawn)	nt	nt	nt	nt	2.4%	nt
CCn1nc(C)c2c(-c3ccccc3)cc(=O)n(C(C)C(=O)NCc3ccccc3OC)c21 (stereo not drawn)	nt	nt	nt	nt	-1.8%	-1.7%
O=C(CSc1nnc(-c2cccnc2)n1Cc1ccco1)NCc1ccc2c(c1)OCO2	-3.2%	-0.1%	-0.4%	-1.6%	7.2%	44.7µM*
COc1cccc(CNC(=O)CCC2CCCN(C(=O)c3ccoc3)C2)c1 (stereo not drawn)	2.5%	-0.8%	-1.1%	9.7%	-4.5%	-18.9%
